Holding throughout (design): scale not given: direction of the effect not stated beside the values
Assay [1] has as its target Protein translocase subunit SecA (Escherichia coli (strain K12)) (UniProt P10408). Kind of assay: Assay to Identify E. coli SecA ATPase Inhibitors. The format is functional. The following applies: 30 µM.
For assay [2], the target named is T1, Ubiquitin-activating enzyme e1, putative (Leishmania donovani (strain BPK282A1)) (UniProt E9BSI1).
T1 sequence (whole entry): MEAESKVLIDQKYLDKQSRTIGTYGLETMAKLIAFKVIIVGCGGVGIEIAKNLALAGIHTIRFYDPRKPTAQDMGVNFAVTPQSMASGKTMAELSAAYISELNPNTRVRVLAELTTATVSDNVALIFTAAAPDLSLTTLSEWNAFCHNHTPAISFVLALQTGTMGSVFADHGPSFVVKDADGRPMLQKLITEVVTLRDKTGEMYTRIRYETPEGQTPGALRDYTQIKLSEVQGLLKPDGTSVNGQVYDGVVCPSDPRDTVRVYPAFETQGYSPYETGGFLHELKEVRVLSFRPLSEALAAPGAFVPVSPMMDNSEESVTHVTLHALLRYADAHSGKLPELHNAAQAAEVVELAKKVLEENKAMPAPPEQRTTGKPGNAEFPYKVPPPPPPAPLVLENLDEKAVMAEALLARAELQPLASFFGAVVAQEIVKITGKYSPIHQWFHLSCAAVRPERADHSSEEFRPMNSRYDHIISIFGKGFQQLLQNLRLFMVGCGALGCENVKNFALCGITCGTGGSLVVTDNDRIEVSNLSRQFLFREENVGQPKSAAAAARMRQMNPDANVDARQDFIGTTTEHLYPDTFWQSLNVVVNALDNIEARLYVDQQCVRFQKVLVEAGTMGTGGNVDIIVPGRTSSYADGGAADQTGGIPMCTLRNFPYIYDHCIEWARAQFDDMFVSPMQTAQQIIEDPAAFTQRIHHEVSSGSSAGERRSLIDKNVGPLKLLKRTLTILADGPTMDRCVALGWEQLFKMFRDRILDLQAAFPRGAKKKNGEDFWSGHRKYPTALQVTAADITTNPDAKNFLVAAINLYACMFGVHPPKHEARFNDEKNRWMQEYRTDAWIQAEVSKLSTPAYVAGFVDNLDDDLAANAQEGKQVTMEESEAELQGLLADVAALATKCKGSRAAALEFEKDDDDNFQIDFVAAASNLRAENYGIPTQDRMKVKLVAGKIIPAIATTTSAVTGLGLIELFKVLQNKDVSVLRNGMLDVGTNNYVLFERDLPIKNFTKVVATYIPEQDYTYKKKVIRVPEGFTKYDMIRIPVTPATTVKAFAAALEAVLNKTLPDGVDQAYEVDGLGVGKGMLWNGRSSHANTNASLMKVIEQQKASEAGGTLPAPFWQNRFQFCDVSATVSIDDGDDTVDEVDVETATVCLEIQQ
The experiment in a line: Leishmania donovani Ubiquitin Activating Enzyme (LdE1). It counts as functional. The following applies: 30 µM.

Assay [3] has as its target AMP-activated protein kinase, AMPK (Homo sapiens) (UniProt P54646+O43741+P54619+Q9UGJ0+Q9Y478+Q13131+Q9UGI9). The experiment in a line: AMP-dependent Kinase enzyme assay. An in vitro enzyme assay that detects ADP turnover that is directly proportional to AMPK activity. This uses naive AMPK that is activated during the assay with MK-8722. The format is functional. The following applies: 30 µM.

For assay [4], the target named is Sialic acid-binding Ig-like lectin 9 (Homo sapiens) (UniProt Q9Y336). Kind of assay: Hs-Siglec9 ALPHAscreen SOP 20170721. The following applies: 10 µM. In general terms: Alpha assays give light when donor and acceptor beads are brought close together.
Sequence of Sialic acid-binding Ig-like lectin 9 (Homo sapiens) (Q9Y336 whole entry): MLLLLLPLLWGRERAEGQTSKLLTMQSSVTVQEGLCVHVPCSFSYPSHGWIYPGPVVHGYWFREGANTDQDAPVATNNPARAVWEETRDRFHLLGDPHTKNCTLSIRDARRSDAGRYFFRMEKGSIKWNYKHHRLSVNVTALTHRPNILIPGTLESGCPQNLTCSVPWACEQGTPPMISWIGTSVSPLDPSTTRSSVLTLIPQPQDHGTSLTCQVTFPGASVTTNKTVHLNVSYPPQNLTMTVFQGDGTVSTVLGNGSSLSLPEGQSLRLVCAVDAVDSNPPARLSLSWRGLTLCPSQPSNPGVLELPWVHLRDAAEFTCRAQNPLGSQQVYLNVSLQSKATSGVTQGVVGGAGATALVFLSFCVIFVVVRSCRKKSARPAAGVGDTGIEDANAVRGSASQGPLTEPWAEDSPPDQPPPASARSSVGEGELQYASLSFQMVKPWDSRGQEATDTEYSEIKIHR
The next assay deals with Trypanosoma cruzi. Kind of assay: Trypanosoma cruzi phosphomannomutase and mannose-1-phosphate guanylyltransferase assay. Conditions: 10 µM. The format is functional.
The target of assay [5] is T2, Arginase-2, mitochondrial (Homo sapiens) (UniProt P78540).
T2 sequence (whole entry): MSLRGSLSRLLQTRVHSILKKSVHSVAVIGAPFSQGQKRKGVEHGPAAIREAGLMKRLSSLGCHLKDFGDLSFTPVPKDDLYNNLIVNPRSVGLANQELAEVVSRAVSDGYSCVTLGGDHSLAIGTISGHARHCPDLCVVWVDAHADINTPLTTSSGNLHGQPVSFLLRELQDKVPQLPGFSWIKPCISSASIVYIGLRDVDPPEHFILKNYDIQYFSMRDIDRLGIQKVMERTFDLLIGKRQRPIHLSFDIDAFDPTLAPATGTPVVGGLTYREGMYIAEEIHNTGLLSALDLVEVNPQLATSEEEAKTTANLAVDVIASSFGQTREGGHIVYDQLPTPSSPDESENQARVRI
Kind of assay: in vitro enzyme assay to detect the production of urea directly proportional to the activity of Arginase II. Also: in the data most compounds retested in dose-response had high values. The format is functional. Conditions: 33.3 µM.

For assay [6], the target named is T3, Proteasome subunit beta (Trypanosoma cruzi) (UniProt O96673).
T3 sequence (whole entry): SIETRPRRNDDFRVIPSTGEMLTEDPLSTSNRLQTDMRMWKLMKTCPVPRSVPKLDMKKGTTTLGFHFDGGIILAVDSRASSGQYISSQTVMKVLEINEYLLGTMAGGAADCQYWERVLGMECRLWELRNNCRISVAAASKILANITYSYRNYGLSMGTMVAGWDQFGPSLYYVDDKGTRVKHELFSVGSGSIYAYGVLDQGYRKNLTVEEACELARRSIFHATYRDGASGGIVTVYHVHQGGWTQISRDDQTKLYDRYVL
Kind of assay: Trypanosoma cruzi proteasome chymotrypsin-like activity (TcProtChymo) assay. Also: in the data most compounds retested in dose-response had high values. The format is functional. Conditions: 9.37 µM.

The species entered for a further assay is Homo sapiens. Kind of assay: To identify inhibition of the IFN signalling (Jak-Stat) pathway via expression of an eGFP reporter gene under the control of an IFN-stimulated response element (ISRE) containing MxA promoter. The following applies: 30 µM. It counts as functional. On the technique in general: Reporter assays use an easily measured gene product as a stand-in for the process of interest.

For assay [7], the target named is T4, Tyrosyl-tRNA synthetase, putative (Trypanosoma cruzi (strain CL Brener)) (UniProt Q4DSP6).
T4 sequence (whole entry): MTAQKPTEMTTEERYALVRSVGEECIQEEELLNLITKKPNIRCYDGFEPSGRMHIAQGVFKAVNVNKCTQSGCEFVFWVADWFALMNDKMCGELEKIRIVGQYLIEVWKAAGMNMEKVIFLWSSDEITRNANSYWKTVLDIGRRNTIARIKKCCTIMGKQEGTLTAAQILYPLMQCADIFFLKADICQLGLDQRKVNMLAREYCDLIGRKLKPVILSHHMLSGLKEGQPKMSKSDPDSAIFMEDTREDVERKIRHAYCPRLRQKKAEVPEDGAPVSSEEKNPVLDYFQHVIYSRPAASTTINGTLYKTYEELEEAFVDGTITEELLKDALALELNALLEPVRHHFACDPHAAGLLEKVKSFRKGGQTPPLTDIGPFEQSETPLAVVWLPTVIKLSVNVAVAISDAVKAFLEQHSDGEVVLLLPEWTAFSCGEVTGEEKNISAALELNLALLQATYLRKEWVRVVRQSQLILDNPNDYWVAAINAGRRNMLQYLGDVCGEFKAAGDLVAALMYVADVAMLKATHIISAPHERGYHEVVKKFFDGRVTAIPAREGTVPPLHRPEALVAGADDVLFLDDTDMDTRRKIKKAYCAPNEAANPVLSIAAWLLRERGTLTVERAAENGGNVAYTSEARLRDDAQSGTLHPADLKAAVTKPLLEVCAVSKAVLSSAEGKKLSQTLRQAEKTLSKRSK
The experiment in a line: Trypanosoma cruzi tyrosyl tRNA synthetase (TcYRS) _High Tyrosine SOP. Also: in the data most compounds retested in dose-response had high values. It counts as functional. The following applies: 30 µM.

In assay [8] the target is T4, Tyrosyl-tRNA synthetase, putative (Trypanosoma cruzi (strain CL Brener)). The experiment in a line: Trypanosoma cruzi tyrosyl tRNA synthetase (TcYRS) SOP. The format is functional. The following applies: 30 µM.
Assay [9] deals with Chromo domain-containing protein 1 (Saccharomyces cerevisiae (strain ATCC 204508 / S288c) (Baker's yeast)) (UniProt P32657). Kind of assay: ScCHD-1 Enzyme Inhibition Assay. Also: in the data most compounds retested in dose-response had high values. The following applies: 30 µM. It counts as functional.
Sequence of Chromo domain-containing protein 1 (Saccharomyces cerevisiae (strain ATCC 204508 / S288c) (Baker's yeast)) (P32657 whole entry, the tested form may be a part): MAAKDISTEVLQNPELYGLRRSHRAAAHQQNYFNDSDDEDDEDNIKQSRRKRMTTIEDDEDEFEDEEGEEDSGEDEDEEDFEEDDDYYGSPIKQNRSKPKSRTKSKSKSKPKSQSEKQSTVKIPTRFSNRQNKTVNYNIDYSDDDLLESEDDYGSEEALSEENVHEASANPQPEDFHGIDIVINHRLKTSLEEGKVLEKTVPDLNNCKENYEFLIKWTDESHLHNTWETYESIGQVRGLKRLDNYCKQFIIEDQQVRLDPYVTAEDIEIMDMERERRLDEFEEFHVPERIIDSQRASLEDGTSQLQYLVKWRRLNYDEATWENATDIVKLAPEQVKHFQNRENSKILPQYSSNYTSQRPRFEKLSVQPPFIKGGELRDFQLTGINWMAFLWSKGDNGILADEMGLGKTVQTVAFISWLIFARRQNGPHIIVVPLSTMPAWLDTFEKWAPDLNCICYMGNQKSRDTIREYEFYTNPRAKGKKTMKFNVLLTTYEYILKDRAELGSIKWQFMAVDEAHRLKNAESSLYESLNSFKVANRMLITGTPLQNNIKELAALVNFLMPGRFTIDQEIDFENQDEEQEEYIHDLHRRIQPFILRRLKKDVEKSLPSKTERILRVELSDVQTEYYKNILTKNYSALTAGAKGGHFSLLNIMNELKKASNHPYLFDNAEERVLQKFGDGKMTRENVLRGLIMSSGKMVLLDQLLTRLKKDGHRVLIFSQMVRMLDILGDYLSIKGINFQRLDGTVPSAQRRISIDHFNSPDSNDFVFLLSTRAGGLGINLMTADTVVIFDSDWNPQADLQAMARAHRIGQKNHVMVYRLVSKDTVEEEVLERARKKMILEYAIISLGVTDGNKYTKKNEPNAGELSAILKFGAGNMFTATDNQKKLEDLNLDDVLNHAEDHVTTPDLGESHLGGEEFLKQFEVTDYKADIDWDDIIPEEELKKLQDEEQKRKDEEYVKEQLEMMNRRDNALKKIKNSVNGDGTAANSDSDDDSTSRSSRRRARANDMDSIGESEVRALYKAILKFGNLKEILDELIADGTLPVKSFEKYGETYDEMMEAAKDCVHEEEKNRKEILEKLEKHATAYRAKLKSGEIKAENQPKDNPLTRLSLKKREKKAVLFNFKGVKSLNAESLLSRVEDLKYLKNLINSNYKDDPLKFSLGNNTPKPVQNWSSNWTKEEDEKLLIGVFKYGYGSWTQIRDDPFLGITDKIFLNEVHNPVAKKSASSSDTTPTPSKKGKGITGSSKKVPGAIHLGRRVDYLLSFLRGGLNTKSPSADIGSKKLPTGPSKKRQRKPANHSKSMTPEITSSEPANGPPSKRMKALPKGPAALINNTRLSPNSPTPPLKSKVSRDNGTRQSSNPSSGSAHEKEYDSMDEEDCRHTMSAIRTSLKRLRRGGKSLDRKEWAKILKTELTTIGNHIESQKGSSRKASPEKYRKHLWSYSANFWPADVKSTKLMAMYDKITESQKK

SMILES strings stand for the structures. For some of these results: Measured potencies and affinities stand elsewhere.

Sequence of Protein translocase subunit SecA (Escherichia coli (strain K12)) (P10408 whole entry): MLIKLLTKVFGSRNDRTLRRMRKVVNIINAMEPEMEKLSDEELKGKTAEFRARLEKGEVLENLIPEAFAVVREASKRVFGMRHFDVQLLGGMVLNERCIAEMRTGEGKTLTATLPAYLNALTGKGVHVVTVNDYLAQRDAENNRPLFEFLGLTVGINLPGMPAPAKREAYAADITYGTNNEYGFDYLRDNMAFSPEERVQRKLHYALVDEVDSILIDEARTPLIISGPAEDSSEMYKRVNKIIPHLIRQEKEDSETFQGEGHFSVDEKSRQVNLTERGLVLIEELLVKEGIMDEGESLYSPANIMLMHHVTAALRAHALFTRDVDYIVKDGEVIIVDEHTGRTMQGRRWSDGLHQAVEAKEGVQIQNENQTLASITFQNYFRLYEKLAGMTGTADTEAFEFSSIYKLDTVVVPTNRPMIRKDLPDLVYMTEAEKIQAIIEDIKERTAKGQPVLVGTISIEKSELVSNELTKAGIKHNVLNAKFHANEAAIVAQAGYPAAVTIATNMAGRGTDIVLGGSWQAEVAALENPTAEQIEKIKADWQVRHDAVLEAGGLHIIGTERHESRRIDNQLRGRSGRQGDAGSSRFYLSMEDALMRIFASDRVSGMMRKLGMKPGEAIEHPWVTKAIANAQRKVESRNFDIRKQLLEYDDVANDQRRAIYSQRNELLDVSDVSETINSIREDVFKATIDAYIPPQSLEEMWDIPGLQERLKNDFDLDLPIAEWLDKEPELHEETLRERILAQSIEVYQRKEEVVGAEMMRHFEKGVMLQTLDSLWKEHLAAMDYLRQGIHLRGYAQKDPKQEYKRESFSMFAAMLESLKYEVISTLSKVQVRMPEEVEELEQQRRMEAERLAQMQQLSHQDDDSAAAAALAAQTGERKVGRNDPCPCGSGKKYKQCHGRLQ

For the compound `CSCCCN1CCCC1c1noc(C)n1` (stereo unspecified), the Percent Effect was -0.0492% in assay [1]; 13.2% in [2]; -11.1% in assay [3]; -5.04% in [4]; 6.39% in the assay with Trypanosoma cruzi; 8.43% in assay [5]. The Percent Effect in [6] was 23.7%; in the assay listed under Homo sapiens, 19.4%; in assay [7], 14.2%; in [8] it was 21.9%; in assay [9], -9.94%.
On to `COc1ccc(NC(=O)NCC(O)c2ccc(F)cc2F)c(OC)c1` (stereo unspecified), for which the Percent Effect in assay [1] was 0.46%; in assay [2] it was 3.8%; in assay [3] it was 1.85%; in assay [4] it was -3.56%; in the assay on Trypanosoma cruzi it was -4.41%; in [5] it was 10.5%. In addition, the Percent Effect in [6] is 13.2%; in the assay listed under Homo sapiens, 12.5%; in assay [7], 3.12%; in [8], 10.1%; in assay [9], -20.4%.
With `Cc1nc(N2CCN(C(=O)c3ccc(O)cc3)CC2)c2cnn(C)c2n1`, the Percent Effect in assay [1] was -0.631%; in assay [2], 0%; in assay [3], -5.77%; in [4], 5.23%; in the assay on Trypanosoma cruzi, -2.74%; in assay [5], 1.6%. Also, the Percent Effect in assay [6] was -2.88%; in the assay listed under Homo sapiens, 15.3%; in assay [7], -2.46%; in [8], -6.17%; in assay [9], 0.501%.
For `Cc1ccc(C(=O)N2CCn3cc(CN4CCCCC4)nc3C2)o1`, the Percent Effect in assay [1] is -1.62%; in assay [2] it was -2.6%; in assay [3], 0.425%; in assay [4], -11.1%; with Trypanosoma cruzi, -1.48%; in assay [5] it was 21.3%. The Percent Effect in assay [6] is 5.57%; in the assay listed under Homo sapiens it was 1.99%; in [7], -4.23%; in assay [8] it was -6.41%; in assay [9], 8.37%.
`O=C(NCCNc1cnccn1)C1CCN(C(=O)N2CCCC2)CC1`: the Percent Effect in [1] is -3.3%; in assay [2] it was 19%; in [3], -1.9%; in assay [4], -1.57%; in the assay on Trypanosoma cruzi, -2.36%; in [5] it was -5.81%. The Percent Effect was 15.6% in assay [6]; 8.62% in the assay filed under Homo sapiens; -3.12% in [7]; 17.7% in [8]; -23.5% in [9].
`CN1CCC(c2cccc(Cc3ccc(F)cc3)n2)CC1`: the Percent Effect in assay [1] was -4.16%; in [2], -1.35%; in assay [3] it was 11.1%; in assay [4], -2.02%; in the assay on Trypanosoma cruzi it was 0.395%; in [5], -6.26%. Besides, the Percent Effect is 6.08% in assay [6]; 2.47% in the assay filed under Homo sapiens; 2.15% in assay [7]; -1.3% in assay [8]; -7.17% in assay [9].
As for `Cn1nc(COc2cccnc2)c2c1CCN(c1cnccn1)C2`, the Percent Effect in [1] is -4.47%; in assay [2] it was 13.5%; in assay [3], -0.741%; in [4], 2.04%; in the assay on Trypanosoma cruzi it was 0.293%; in [5], 14.3%. The Percent Effect in [6] is 26.2%; in the assay filed under Homo sapiens, 4.97%; in assay [7], 5.41%; in [8], 12.8%; in assay [9], -3.43%.
For the compound `Cc1nc[nH]c1CN1C[C@@H]2CC[C@H](C1)N(C(=O)CCc1cnn(C)c1)C2`, the Percent Effect was -1.58% in assay [1]; 6.94% in assay [2]; -9.43% in assay [3]; 16.8% in assay [4]; 4.96% in the assay on Trypanosoma cruzi; 29.1% in [5]. The Percent Effect in assay [6] was 5.09%; in the assay listed under Homo sapiens, -11.8%; in [7], 2.1%; in assay [8] it was 7.69%; in [9] it was -1%.
Take `CCc1nc2n(n1)CC(NCc1ncc(-c3ccccc3)o1)CC2` (stereo unspecified): the Percent Effect in assay [1] is -1.59%; in assay [2] it was -2.63%; in assay [3] it was 0.215%; in [4], 5.65%; in the assay with Trypanosoma cruzi, 1.21%; in assay [5], 1.8%. Besides, the Percent Effect in [6] was 4.65%; in the assay listed under Homo sapiens, -5.2%; in assay [7], 3.45%; in assay [8] it was -23.5%; in assay [9], -5.56%.
`Cc1cnn(C2CCCN(C(=O)C3=NN(C)C(=O)CC3)C2)c1` (stereo unspecified): the Percent Effect is -6.81% in assay [1]; 21.6% in assay [2]; -15.8% in [3]; 11.8% in assay [4]; 8.4% with Trypanosoma cruzi; 3.21% in assay [5]. For the same compound, the Percent Effect in assay [6] is 15.7%; in the assay filed under Homo sapiens it was 2.98%; in assay [7] it was 8.37%; in assay [8] it was 13.6%; in [9], -12.6%.
Take `Cc1c(C)n(Cc2ccccn2)c2nc3c(c(N)c12)CCCC3`: the Percent Effect in assay [1] is -3.58%; in assay [2], -1.33%; in assay [3] it was 15.5%; in assay [4], 6.91%; in the assay on Trypanosoma cruzi it was -3.73%; in assay [5], -8.98%. Besides, the Percent Effect is 12.8% in assay [6]; -6.48% in the assay listed under Homo sapiens; 2.12% in assay [7]; 5.13% in [8]; -5.09% in [9].

(Values after ChEMBL document CHEMBL3988442, “University of Dundee, Small-Polar-MMV Screening Library” (2021).)
